Among all 1,300 compounds or so, about 460 (35%) were called active. Not shown: some 39% with an inconclusive outcome. The call rests on the fitted dose curve; in most records, active means well fitted inhibition curve with a large enough effect; inconclusive means small, poorly fitted or top-dose-only effect; inactive means flat fitted curve, though single readings scatter. The list shows a part of the results.
Target: Protein phosphatase EYA2 (Homo sapiens) (UniProt O00167)
Assay: qHTS for Inhibitors of the Phosphatase Activity of Eya2: Confirmatory Assay for Cherry-picked Compounds; further: nearly all actives have a fitted effect of over 65% in size
Conditions: purified EYA2 phosphatase activity, qHTS confirmation; series mostly up to 46.1 µM
Method in brief: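 Eya2 (0.2 uM working solution) preincubated 10 min at room temperature with compound in pH 7.5 HEPES buffer with MgCl2, BSA, DTT. OMFP added (50 uM working solution), 10 min more; fluorescence 485/525 nm, normalized to EGTA and DMSO.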
Potency means the concentration at half of the fitted maximal effect.

Sequence of Protein phosphatase EYA2 (Homo sapiens) (O00167 whole entry, looked up): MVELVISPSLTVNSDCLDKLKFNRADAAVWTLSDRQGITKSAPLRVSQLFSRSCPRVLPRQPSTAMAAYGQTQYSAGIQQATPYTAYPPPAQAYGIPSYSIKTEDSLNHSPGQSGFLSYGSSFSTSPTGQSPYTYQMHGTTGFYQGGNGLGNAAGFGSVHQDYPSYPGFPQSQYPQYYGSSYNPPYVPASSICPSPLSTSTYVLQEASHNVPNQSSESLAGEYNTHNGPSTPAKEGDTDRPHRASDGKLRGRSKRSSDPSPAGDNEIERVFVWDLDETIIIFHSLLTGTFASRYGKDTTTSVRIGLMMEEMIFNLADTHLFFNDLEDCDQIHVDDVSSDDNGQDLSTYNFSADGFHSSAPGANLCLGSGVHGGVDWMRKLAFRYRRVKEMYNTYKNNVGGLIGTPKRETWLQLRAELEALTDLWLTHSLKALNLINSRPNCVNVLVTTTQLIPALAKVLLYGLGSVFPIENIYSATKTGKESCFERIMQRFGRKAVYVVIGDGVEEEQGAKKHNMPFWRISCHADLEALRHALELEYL

SMILES | Potency
CC(=O)Nc1ccc(S(=O)(=O)NC2=C(N3CCN(Cc4ccccc4)CC3)C(=O)c3ccccc3C2=O)cc1 | 19 µM (active)
Cn1nc(C(=O)Nc2nc3ccccc3[nH]2)c2ccccc2c1=O | 16.9 µM (active)
O=S(=O)(Nc1cccc(-c2cn3cccnc3n2)c1)c1ccccc1 | 4.78 µM (active)
CCc1ccc2oc(-c3ccc(OC)cc3)cc(=Nc3c(C)n(C)n(-c4ccccc4)c3=O)c2c1 | 16.9 µM (active)
COc1cc(/C=C2/C=Cc3ccccc32)ccc1N(C)C | 6.75 µM (active)
Nn1c(SCC(=O)Nc2ccc3c(c2)OCCO3)nnc1-c1ccccn1 | 21.3 µM (active)
Cc1ccc(C(=O)Oc2ccc(N3C(=O)CCC3=O)c(C)c2)cc1 | 2.69 µM (active)
CN1CCN(C(c2ccccn2)c2cc(Cl)c3cccnc3c2O)CC1 (centres undefined) | 2.39 µM (active)
O=C(Oc1ccc(C(=S)N2CCOCC2)cc1)c1cccc([N+](=O)[O-])c1 | 7.57 µM (active)
NC(=O)[C@@H]1CC2(CC(c3cccc(NC(=O)COc4ccc(Cl)cc4)c3)=NO2)CN1C(=O)COc1ccc(Cl)cc1 (some centres undefined) | inactive
COc1cc(C=NO)nc(-c2ccccn2)c1 | 1.2 µM (active)
CCN(CC)c1ccc(N=Cc2cc(Br)ccc2O)cc1 | inactive
O=C(O)C(Cc1ccccc1)N1C(=O)/C(=C/C=C/c2ccco2)SC1=S (centres undefined) | 6.75 µM (active)
CC(=O)c1ccc(OC(=O)/C=C/c2ccccc2)cc1 | 4.26 µM (active)
CCc1nnc(NS(=O)(=O)c2ccc(NCc3cc(Cl)cc(Cl)c3O)cc2)s1 | 2.39 µM (active)
O=c1c(O)c(-c2ccc(O)cc2O)oc2cc(O)cc(O)c12 | 8.49 µM (active)
Cc1cc(NC(=O)CSc2nnc(Nc3ccccc3F)s2)no1 | inactive
O=C(NC1CCCC1)c1cc(=O)[nH]c2ccccc12 | inactive
O=c1oc(-c2ccco2)nc2ccccc12 | 19 µM (active)
O=C(c1ccc2c(=O)n3c(nc2c1)CCCCC3)N1CCN(c2cccc(Cl)c2)CC1 | 16.9 µM (active)
O=C(/C=C/c1ccco1)Oc1cccc2cccnc12 | 15.1 µM (active)
CCOC(=O)NNc1nncc2ccccc12 | inactive
O=C(O)c1ccc(CSc2nc3ccccc3c(=O)n2-c2ccccc2)cc1 | inactive
COc1ccc2nc(NC(=S)NC(=O)c3ccco3)sc2c1 | inactive

SMILES | Potency
COc1ccc(N)cc1-n1c(C)ccc1C | inactive
COc1ccc(-c2ccc(SCc3cccnc3)nn2)cc1OC | 16.9 µM (active)
COc1ccc(Nc2nnc(-c3ccc(C(N)=O)cc3)c3ccccc23)cc1 | 4.78 µM (active)
COc1ccc(N2CCN(C(=O)c3cc(-c4cc(OC)ccc4OC)nc4ccccc34)CC2)cc1 | 16.9 µM (active)
O=C1/C(=C/C=C/c2ccco2)SC(=S)N1NS(=O)(=O)c1ccccc1 | 7.57 µM (active)
CN(C)c1ccc(NC(=O)CC(NCc2ccccn2)C(=O)O)cc1 (centres undefined) | 0.849 µM (active)
CC1(C)CC(=O)c2c(oc3ccc(NS(=O)(=O)c4cccc5cccnc45)cc23)C1 | inactive
CCn1nc(C(=O)Nc2nc(-c3ccccn3)cs2)c2ccccc2c1=O | 4.26 µM (active)
O=C(CNC(=O)c1cccs1)OCC(=O)c1ccc(Cl)cc1 | inactive
CCCc1cc(=O)[nH]c(SCC(=O)Nc2ccc(C)cc2)n1 | inactive
Cn1c(N)c(C(=O)CSc2nnc(NC3CCCCC3)s2)c(=O)n(C)c1=O | inactive
COc1ccc(C(NC(C)=O)c2cc(Cl)c3cccnc3c2O)cc1OC (centres undefined) | 1.69 µM (active)
COc1cc(C(C(=O)NC2CCCCC2)N(C(=O)Cc2c[nH]c3ccccc23)c2ccc(C)cc2)cc(OC)c1OC (centres undefined) | inactive
O=C(Nc1ncc(Cc2ccccc2Cl)s1)c1ccc(-c2cccc([N+](=O)[O-])c2)o1 | inactive
CCc1nc2ccc(C(=O)NCCOc3ccc(OC)cc3)cn2c1N(CCC(C)C)CCN(C)C | inactive
Cc1ccc(-c2nc3ccccc3s2)cc1NC(=S)NC(=O)/C=C/c1ccco1 | inactive
Cc1oc2c(Cl)c(Cl)c(O)c(CN(C)C)c2c1C(=O)c1ccc(Cl)cc1 | 19 µM (active)
OC(c1ccc(Cl)cc1)c1nccc2ccccc12 (centres undefined) | inactive
O=C(NCc1ccc2c3c(cccc13)C(=O)N2)c1cccs1 | inactive
CC1C=CCC2C(=O)N(c3ccc(OC(=O)c4ccco4)cc3)C(=O)C12 (centres undefined) | 7.57 µM (active)
C=C(CC[C@]12OC(C(=O)O)C(O)(C(=O)O)C(C(=O)O)(O1)C(OC(=O)/C=C/[C@@H](C)C[C@@H](C)CC)C2O)[C@@H](OC(C)=O)[C@H](C)Cc1ccccc1 (some centres undefined) | 19 µM (active)
O=C(Nc1nc(-c2ccco2)c(-c2ccco2)s1)C1CC(=O)N(c2ccc3c(c2)OCCO3)C1 (centres undefined) | 19 µM (active)
O=C(CCS(=O)(=O)c1ccc(F)cc1)Nc1nc(-c2ccccn2)cs1 | 13.5 µM (active)
CCOC(=O)c1[nH]c2ccc(C(=O)OC)cc2c1C(=O)OCC | 13.5 µM (active)

SMILES | Potency
Cc1c(NC(=O)c2ccco2)cccc1C(=O)NN1C(=O)c2ccccc2C1=O | inactive
O=C1C(NS(=O)(=O)c2ccc(Br)cc2)=C(N2CCCCC2)C(=O)c2ccccc21 | 8.49 µM (active)
O=C(O)c1cccc(N2C(=O)c3cccc(Oc4ccc(Cl)cc4)c3C2=O)c1 | inactive
CCOCCCNC(=O)c1cc2sc(Cl)cc2n1CC | inactive
COc1ccc2c(c1)C=C/C2=C\c1ccc(N(C)C)cc1 | 5.36 µM (active)
CN(CC(=O)Nc1cccc(F)c1)C(=O)c1ccc(COc2ccccc2)cc1 | inactive
COCCN(Cc1cc2cc3c(cc2nc1Cl)OCO3)C(=O)Nc1ccc(OC)cc1 | inactive
O=C(Nc1nc2ccc(F)cc2s1)C1=NN(c2ccccc2)C(=O)CC1 | inactive
COc1cc(C(=O)Nc2scc(-c3ccc(Br)cc3)c2C(=O)O)cc(OC)c1OC | 19 µM (active)
Cc1ccc(-n2nnnc2C(=Cc2ccc(N(C)C)cc2)c2nnnn2-c2ccc(C)cc2)cc1 | inactive
O=C1C(N2CCOCC2)=Cc2cccc3cccc1c23 | 19 µM (active)
CCOc1cc(/C=C2/NC(=O)NC2=O)cc(Br)c1OCc1ccc(C(=O)O)cc1 | 21.3 µM (active)
CCc1ccc(-c2csc(NC(=O)C3CC(=O)N(c4ccc5c(c4)OCCO5)C3)n2)cc1 (centres undefined) | inactive
CCn1cc(C(=O)N[C@@H](C)C(=O)NCCCn2ccnc2)c(=O)c2cc3c(cc21)OCO3 | inactive
O=C(O)/C=C/C(=O)Nc1ccc2c(c1)C(=O)c1ccccc1C2=O | 16.9 µM (active)
O=C(O)c1ccc2c(=O)n3cc(C(=O)c4ccccc4O)cc(Cl)c3nc2c1 | 15.1 µM (active)
CN(C)c1ccc(/C=C2\C=Cc3ccccc32)c(Cl)c1 | 6.75 µM (active)
CCCc1nc(N2CCN(C)CC2)c2sc(=S)n(-c3ccccc3)c2n1 | inactive
COc1cc(NS(=O)(=O)c2ccc(N/C=C\C(=O)c3ccc(OC)c(OC)c3)cc2)nc(OC)n1 | 9.53 µM (active)
CCC(C)Nc1nc(-c2ccccn2)nc2ccccc12 (centres undefined) | 8.49 µM (active)
Cc1cccc(-n2c(O)c(C=Nc3ccccc3)c3ccccc3c2=O)n1 | inactive
Cc1ccc(NC(=O)c2cc(=O)c3ccccc3o2)cc1S(=O)(=O)N1CCCCC1 | 12 µM (active)
O=c1[nH]c(=O)n(C2C[C@H](O)[C@@H](CO)O2)cc1C(F)(F)F (some centres undefined) | inactive
Cc1cccc(C)c1OCc1cc(C(=O)N2CCN(c3ccccc3)CC2C)no1 (centres undefined) | inactive

SMILES | Potency
CN(C)c1ccc(C(=C2C=CC(=[N+](C)C)C=C2)c2ccc(N(C)C)cc2)cc1 | 6.01 µM (active)
CCCCC1=CC2=C(c3ccco3)C(=O)C(C)(OC(=O)c3ccc(OC)cc3)C(=O)C2=CN1CCc1ccccn1 (centres undefined) | inactive
O=C(O)C1=NN(c2cc(Cl)c(S(=O)(=O)O)cc2Cl)C(=O)C1 | 8.49 µM (active)
COc1cc(/C=C2\SC(=S)N(CCC(=O)Nc3cccc(O)c3)C2=O)cc(OC)c1OC | inactive
COc1ccccc1N1CCN(/N=C/C=C\c2ccccc2[N+](=O)[O-])CC1 | 15.1 µM (active)
COc1ccccc1OCc1ccc(C(=O)Nc2cc(OC)c(OC)c(OC)c2)o1 | inactive
COc1ccc(-n2nc(C)cc2Nc2ccccc2C(=O)O)cc1 | 6.01 µM (active)
Cn1c(=O)c(N)c2c3c(c(Br)ccc31)C(=O)c1ccccc1-2 | 6.01 µM (active)
CN(C)c1ccc(/C=C/C=C2/C=Cc3ccccc32)cc1 | 4.26 µM (active)
CCSc1nc2ccccc2n1C(=O)c1ccc(S(=O)(=O)N2CCCCC2)cc1 | inactive
Cn1c(=O)cc2c3c(c(N4CCCCC4)ccc31)C(=O)c1ccccc1-2 | 3.38 µM (active)
COc1ccc(C(=O)Nc2ccc3nc(C)sc3c2)cc1S(=O)(=O)N1CCOCC1 | 16.9 µM (active)
O=c1c(O)cccc2cc(O)c(O)c(O)c12 | 8.49 µM (active)
COc1ccc(C2CC(c3ccccc3OC(=O)/C=C/c3ccccc3)=NN2C(C)=O)cc1 (centres undefined) | 19 µM (active)
COc1cc(/C=C2\C(C)=C(C#N)c3nc(N)c(C#N)c(C)c32)ccc1OCC(=O)O | 16.9 µM (active)
Cc1cnc(C(=O)Nc2ccccc2-c2ccc(C)o2)cn1 | inactive
CCCc1ccc(C#N)c(SC2CC(=O)N(c3ccc(OC)cc3)C2=O)n1 (centres undefined) | inactive
Cc1ccc(OCCSc2nc3ccccc3n2CCC(=O)O)c(C(C)C)c1 | inactive
CC(=O)Nc1ccc2nc(C3CC3)n(Cc3ccc(Cl)cc3)c(=O)c2c1 | inactive
COc1ccc(C(=O)Nc2ccc3c(c2)CCCN3C(=O)c2cccs2)c(OC)c1 | 8.49 µM (active)
CCC(=O)c1cn(CC(=O)Nc2c(C)cccc2C)c2ccccc12 | inactive
O=C(O)C1=C[C@@H](c2csc3ccccc23)C[C@@H](OCc2ccc(CO)cc2)O1 | inactive
